Bioassay records (PubChem BioAssay)
Compounds with a hit are over-represented: about 5.4% of the library has one in this group of screens.
Calb FLC – affects C. albicans growth with fluconazole. C. albicans CaCi-2 (fluconazole-resistant clinical isolate) + fluconazole, Alamar Blue growth, 48 h. growth inhibition, % (test concentration not listed). 0.57% of 300,000 active. AID 1979;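 active means growth inhibition above about 58% in most replicates, limit read from the data, passing the limit was not always enough; inconclusive means exactly half the replicates above a set limit; inactive means most replicates below a set limit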;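 further: all wells also contain fluconazole at 8 µg/ml as a sub-toxic cotreatment; 0% = median of DMSO wells and 100% = median of geldanamycin control wells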
MPTP inh – permeability transition pore inhibition | isolated mouse mitochondria, Ca2+ swelling absorbance, 30 min | inhibition, % at 10 µM | 1.4% of 360,000 active | AID 602449;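 active means inhibition of 50% or more, scaled per plate between neutral and stimulator controls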;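 further: 0% = DMSO wells given calcium and 100% = 1 mM EGTA wells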
Beta apoptosis – beta cell apoptosis inhibition. protection from apoptosis, % (no concentration beside the values). AID 435005. 0.8% of 300,000 active. INS-1E cytokine-induced death, ATP luminescence, 48 h; percent of positive-control rescue, neutral wells zero;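 active means Every replicate reaches about 75%, or at least half do and their mean reaches it too, limit read from the data; inconclusive means At least half of replicates reach the limit but their mean does not; inactive means Under half of replicates reach the limit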;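 further: 0% = cytokine-treated negative control wells and 100% = positive control rescue; higher means more ATP so stronger rescue from cytokine killing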
Mdm2-MdmX inh – disrupts the human Mdm2-MdmX interaction; O15151+Q00987; SaOS-2 split-luciferase Mdm2/MdmX complementation, luminescence; inhibition, % at 8 µM; 3% of 330,000 active; AID 485346;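 active means inhibition of at least 50% at 8 µM in the primary screen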
Target sequence (O15151 whole entry, looked up): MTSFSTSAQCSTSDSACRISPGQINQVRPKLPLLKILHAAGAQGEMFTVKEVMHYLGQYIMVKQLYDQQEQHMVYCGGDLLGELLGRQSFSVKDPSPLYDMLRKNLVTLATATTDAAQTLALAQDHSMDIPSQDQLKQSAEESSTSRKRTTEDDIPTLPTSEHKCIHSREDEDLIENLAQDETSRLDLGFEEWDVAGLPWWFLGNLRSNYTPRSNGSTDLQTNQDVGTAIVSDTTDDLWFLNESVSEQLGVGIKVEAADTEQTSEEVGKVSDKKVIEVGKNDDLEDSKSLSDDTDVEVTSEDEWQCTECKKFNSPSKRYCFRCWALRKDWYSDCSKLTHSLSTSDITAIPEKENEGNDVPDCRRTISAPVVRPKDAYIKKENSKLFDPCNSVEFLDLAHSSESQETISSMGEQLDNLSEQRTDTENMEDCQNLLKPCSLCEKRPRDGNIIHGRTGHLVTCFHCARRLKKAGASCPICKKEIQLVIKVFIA
Target sequence (Q00987 whole entry, looked up): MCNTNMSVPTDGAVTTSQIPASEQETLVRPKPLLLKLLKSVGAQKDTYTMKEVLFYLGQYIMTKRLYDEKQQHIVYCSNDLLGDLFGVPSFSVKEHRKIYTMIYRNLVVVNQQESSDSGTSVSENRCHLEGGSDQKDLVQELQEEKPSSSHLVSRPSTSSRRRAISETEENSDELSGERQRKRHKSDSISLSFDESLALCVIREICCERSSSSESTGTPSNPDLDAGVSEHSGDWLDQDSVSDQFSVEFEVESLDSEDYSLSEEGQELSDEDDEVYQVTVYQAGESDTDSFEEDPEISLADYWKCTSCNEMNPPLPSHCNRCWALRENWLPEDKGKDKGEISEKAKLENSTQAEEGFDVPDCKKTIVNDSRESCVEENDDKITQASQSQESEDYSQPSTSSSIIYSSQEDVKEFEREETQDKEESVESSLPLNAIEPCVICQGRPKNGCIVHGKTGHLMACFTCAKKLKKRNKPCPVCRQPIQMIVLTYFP
CSC inhib – cancer stem cell inhibition. inhibition, % at 7.5 µM. 1.1% of 300,000 active. cancer stem cell-like cells viability, luminescence. AID 2717; in the data active means inhibition above about 75%; inconclusive means no clear call, values can overlap the other calls; tested in HMLE shEcad cells
SKKanGAS inh – blocks kanamycin growth of S. pyogenes SKKanGAS strain | BacTiter-Glo, 6 h | inhibition, % at 7.5 µM | AID 1662 | 1.3% of 300,000 active;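 active means mean replicate score, as percent of positive control median, at least 50; inconclusive means mean below 50 but one replicate at or above 50; inactive means mean and every replicate below 50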;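 further: strain carries kanamycin resistance gene driven by streptokinase promoter and grows in 40 µg/ml kanamycin; loss of luminescence reflects streptokinase promoter inhibition or plain growth inhibition; 0% = median of DMSO wells and 100% = positive control at its reference dose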
Rh123 counter – mitochondrial membrane potential, counter-screen; shares compounds with MPTP inh; isolated mitochondria, Rhodamine 123 fluorescence; inhibition, % at 10 µM; 78% of 5,000 active; AID 624504; in the data active means inhibition above about 22%;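 further: 0% = DMSO vehicle and 100% = positive control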
MPTP swell DR – MPTP inhibition, dose response swelling confirmation | 58% of 780 active | shares compounds with MPTP inh | IC50, µM | isolated mitochondria swelling, absorbance | AID 651561; in the data active means IC50 below about 20 µM
MPTP counter DR – active in counter-screen for permeability transition pore inhibitors | shares compounds with MPTP inh | isolated mitochondria counterscreen, fluorescence read-out | IC50, µM | 49% of 780 active | AID 651564; in the data active means IC50 below about 80 µM
Starred values were filed as active, the others as inactive; i = inactive; ? = inconclusive; / = not tested or not shown.

SMILES	Calb FLC	MPTP inh	Beta apoptosis	Mdm2-MdmX inh	CSC inhib	SKKanGAS inh	Rh123 counter	others
Cc1onc(-c2c(Cl)cccc2Cl)c1C(=O)N[C@@H]1C(=O)N2[C@@H]1SC(C)(C)[C@@H]2C(=O)O	-2.3	-0.7	4.9	11.5	2.6	3.7	/
Cn1nc(C(F)(F)F)c(-c2ccc(F)cc2)c1NC(=O)Nc1ccc(F)cc1	-5.7	73.8*	12.8	4.6	20.5	9.5	89.0*
COc1cccc2c(=S)c(CCC(C)=O)c(C)[nH]c12	1.9	-0.3	-4.4	/	-7.1	-9.4	/
CC(C)(C)c1ccc(C(=O)Nc2ccc(CN3CCS(=O)(=O)CC3)cc2)cc1	8.5	0.6	2.0	-0.2	6.2	1.0	/
CCOC(=O)N(CC)OC(=O)Nc1ccc(Cl)cc1	-2.1	57.4*	6.7	10.4	-2.5	-0.8	63.4*
CC(C)COC(=O)N(C)C[C@H]1OCc2cnnn2CCCC(=O)N([C@H](C)CO)C[C@H]1C	/	-0.6	/	/	/	/	/
O=[N+]([O-])c1ccccc1Nc1c2ccccc2nc2ccccc12	39.8	2.0	-1.7	26.8	-2.3	-8.9	/
O=c1c2c(C(F)(F)F)cc(C(F)(F)F)nc2[nH]n1-c1ccccc1	18.4	90.0*	-3.1	18.4	10.3	15.3	67.8*
COc1ccccc1C=NN=C(NN=Cc1ccccc1OC)NN=Cc1ccccc1OC	/	94.4*	/	/	/	/	97.3*
Cc1ccc(NC(=O)CSc2ccccc2NC(=O)c2ccccc2)cc1Cl	1.4	91.6*	9.3	0.4	-10.1	-15.4	64.9*
O=C(NCCCl)Nc1ccc(Cl)c([N+](=O)[O-])c1	-1.2	81.1*	-4.1	18.2	2.4	-3.2	92.8*
O=C(NNC(=S)NC(=O)c1cccnc1)c1ccc(F)cc1	-0.9	-3.7	-3.1	12.3	0.5	27.5	/
Cc1ccccc1Cn1cc(NC(=O)c2cc3nc(-c4ccco4)cc(C(F)(F)F)n3n2)cn1	11.3	0.0	7.8	0.1	-7.0	5.8	/
CCNC(=O)Nc1cc(S(=O)(=O)Nc2ccc(OC)cc2)ccc1N1CCOCC1	/	94.1*	88.5*	27.2	-13.5	/	93.4*
O=C(Nc1ccc([N+](=O)[O-])cc1)Nc1ccc(OC(F)F)c(Cl)c1	/	97.9*	132.0*	/	103.1*	/	47.0*
CC1(NC(=O)Nc2cccc(Br)c2)CCS(=O)(=O)C1 (configuration not stated)	/	1.5	0.0	10.8	5.6	/	/
CC(=O)NS(=O)(=O)c1ccc(NS(=O)(=O)c2ccccc2[N+](=O)[O-])cc1	-5.2	0.3	-4.6	-19.3	-8.1	3.9	/
O=C(CSCc1ccc(Cl)cc1)Nc1ccc(S(=O)(=O)N2CCCCCC2)cc1	2.3	53.4*	-4.4	-24.6	42.9	1.5	80.0*
O=C(Nc1ccc(F)cc1)Nc1ccccc1NS(=O)(=O)c1cccs1	?	81.3*	3.3	6.3	-0.6	1.0	86.2*
COc1ccc(CCNc2nc(C)nc3c2oc2ccccc23)cc1OC	-1.4	71.1*	69.9	11.4	-13.7	1.9	91.2*
O=C(Nc1ccc(Cl)cc1)Nc1ccccc1NS(=O)(=O)c1cccs1	15.2	82.5*	-2.7	21.3	35.3	7.9	83.4*
COc1ccc(CCNc2ncnc3c2oc2ccccc23)cc1OC	38.2	97.1*	107.4*	19.3	-3.0	4.1	99.1*
O=C(NC(=S)Nc1nc2c(s1)CCCC2)c1ccc(C(=O)c2ccccc2)cc1	0.2	5.7	10.1	3.9	56.6	31.2	/
COc1ccc2cc(CNCCOCCOCCNCc3ccc4cc(OC)ccc4c3)ccc2c1	/	97.2*	/	/	/	/	-9.8
CCSc1nnc(-c2ccc(Cl)cc2)c2ccccc12	?	3.9	10.9	5.9	-1.2	-7.1	/
SMILES	Calb FLC	MPTP inh	Beta apoptosis	Mdm2-MdmX inh	CSC inhib	SKKanGAS inh	Rh123 counter	others
Cc1ccc(OCC(O)CNC2CCCC2)c(C)c1 (configuration not stated)	-1.2	0.8	3.0	3.6	-9.7	3.7	/
O=C(O)/C(=C\c1ccco1)NC(=O)c1ccc(Br)o1	-5.3	2.4	2.4	-22.9	3.8	-7.1	/
Oc1ccc(C[C@@H]2CNCCN2CCc2cc(C(F)(F)F)cc(C(F)(F)F)c2)cc1	-1.7	94.0*	-1.3	47.4	36.2	5.4	-23.6	MPTP swell DR=4.26*;MPTP counter DR=>80
Cc1cccc(N(Cc2ccccc2)C(=O)c2ccccc2S(C)(=O)=O)c1	2.9	-1.4	-0.1	20.2	-17.3	-1.7	/
CC(C)(C)c1ccc(OCc2ccc(C(=O)N/N=C/c3ccc(O)c(O)c3)cc2)cc1	63.1*	85.2*	94.7*	15.7	88.9*	61.6*	-3.7
CC(=O)Nc1cc(NC(C)=O)cc(C(=O)OC(C)C(=O)Nc2ccc(S(=O)(=O)N3CCCC3)cc2)c1 (configuration not stated)	-2.9	-1.6	5.1	29.4	-9.1	-4.4	/
O=[N+]([O-])c1ccc(N/N=C/C=C/c2ccco2)cc1	-0.9	75.8*	/	-46.3	10.8	-7.0	70.4*
O=C(CSc1ncc(-c2ccc(F)cc2)n1Cc1ccco1)Nc1ccc2c(c1)OCO2	-1.3	85.1*	-1.6	2.9	40.1	16.9	61.7*
CCCCN(CCCC)S(=O)(=O)c1ccc(NC(=O)c2cccs2)cc1	2.3	85.9*	15.4	-12.1	/	31.2	72.5*
O=C(Nc1nnc(SCc2ccc(F)cc2)s1)c1cccnc1Cl	1.2	-0.1	-5.2	30.5	6.0	12.0	/
O=C(CNc1cccc(S(=O)(=O)N2CCCCC2)c1)Nc1ccc(C(F)(F)F)cc1	/	81.0*	/	/	/	/	76.4*
CCOC(=O)CCCNC(=O)CN1C(=O)NC2(CCCCCC2)C1=O	-11.2	-2.2	-8.3	7.6	7.2	-4.2	/
CC(C)(C)c1ccc(S(=O)(=O)/N=C2\C=C(NS(=O)(=O)c3ccccc3)C(=O)c3ccccc32)cc1	-3.4	99.3*	-1.6	33.8	-23.3	94.4*	25.1*
CN(c1ccccc1)S(=O)(=O)c1ccc(NC(=O)CC(=O)c2ccccc2)cc1	/	57.2*	/	/	/	/	93.2*
O=c1c2ccccc2nc(-c2ccccc2)n1O	-3.6	1.0	-1.5	34.0	0.3	-8.5	/
O=S(=O)(c1ccc(NC(=S)N/N=C/c2ccc(N3CCOCC3)cc2)cc1)N1CCOCC1	1.5	0.5	9.5	-4.4	-1.0	1.0	/
O=C(CNC(=O)Cc1ccccc1)NCc1cccc(C(F)(F)F)c1	-1.4	-1.6	-4.8	16.7	/	6.9	/
CCOC(=O)c1c(N2C(=O)Nc3cc(Cl)c(Cl)cc3N2O)sc2c1CCCCC2	/	91.1*	-0.9	23.2	-5.9	/	70.2*
O=C(CNc1cccc([N+](=O)[O-])c1)NC(=O)NC1CCCCC1	/	0.8	3.3	3.2	/	/	/
Oc1ccccc1-c1cc(-c2ccccc2)n[nH]1	/	2.8	-2.9	-205.2	/	/	/
COc1ccc(/C=N/NC(=O)CNc2n[nH]c(=O)[nH]c2=O)cc1OC	1.5	-0.3	-6.8	7.8	-11.6	-0.3	/
